Composite z-score and z-score data for five molecules are collected here from PubChem BioAssay.

Activity calls are given as the source filed them. Unless noted, how the calls were made is not given here.

The nature of assay [1]: compounds binding Alexa647 anti-His antibody – biochemical, small-molecule microarray, 635 nm fluorescence, artefact control for SMM control protein annotation, primary screen (AID 1128).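 Further: score merges feature fluorescence with signal-to-noise for each printed compound spot.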 The following applies: higher = more signal.
For assay [2], the system named is Human papillomavirus type 1a E7 protein (residues 1-88). Kind of assay: HPV1a E7 small-molecule binders, primary screen, biochemical, small-molecule microarray, residues 1-88, 635 nm (AID 1129). The following applies: small-molecule microarray binding, fluorescence 635 nm; higher = more signal.
The target in assay [3] is Focal adhesion kinase 1 (Homo sapiens) (UniProt Q05397). Kind of assay: PTK2 protein binding on printed compound slides – biochemical, small-molecule microarray, 635/667 nm fluorescence, BSA, DTT, primary screen (AID 1130).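 Further: composite of spot emission at 667 nm and signal to noise over triplicate slides.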 The following applies: 635 nm fluorescence, higher = more signal.
Focal adhesion kinase 1 (Homo sapiens), sequence (Q05397 whole entry, looked up): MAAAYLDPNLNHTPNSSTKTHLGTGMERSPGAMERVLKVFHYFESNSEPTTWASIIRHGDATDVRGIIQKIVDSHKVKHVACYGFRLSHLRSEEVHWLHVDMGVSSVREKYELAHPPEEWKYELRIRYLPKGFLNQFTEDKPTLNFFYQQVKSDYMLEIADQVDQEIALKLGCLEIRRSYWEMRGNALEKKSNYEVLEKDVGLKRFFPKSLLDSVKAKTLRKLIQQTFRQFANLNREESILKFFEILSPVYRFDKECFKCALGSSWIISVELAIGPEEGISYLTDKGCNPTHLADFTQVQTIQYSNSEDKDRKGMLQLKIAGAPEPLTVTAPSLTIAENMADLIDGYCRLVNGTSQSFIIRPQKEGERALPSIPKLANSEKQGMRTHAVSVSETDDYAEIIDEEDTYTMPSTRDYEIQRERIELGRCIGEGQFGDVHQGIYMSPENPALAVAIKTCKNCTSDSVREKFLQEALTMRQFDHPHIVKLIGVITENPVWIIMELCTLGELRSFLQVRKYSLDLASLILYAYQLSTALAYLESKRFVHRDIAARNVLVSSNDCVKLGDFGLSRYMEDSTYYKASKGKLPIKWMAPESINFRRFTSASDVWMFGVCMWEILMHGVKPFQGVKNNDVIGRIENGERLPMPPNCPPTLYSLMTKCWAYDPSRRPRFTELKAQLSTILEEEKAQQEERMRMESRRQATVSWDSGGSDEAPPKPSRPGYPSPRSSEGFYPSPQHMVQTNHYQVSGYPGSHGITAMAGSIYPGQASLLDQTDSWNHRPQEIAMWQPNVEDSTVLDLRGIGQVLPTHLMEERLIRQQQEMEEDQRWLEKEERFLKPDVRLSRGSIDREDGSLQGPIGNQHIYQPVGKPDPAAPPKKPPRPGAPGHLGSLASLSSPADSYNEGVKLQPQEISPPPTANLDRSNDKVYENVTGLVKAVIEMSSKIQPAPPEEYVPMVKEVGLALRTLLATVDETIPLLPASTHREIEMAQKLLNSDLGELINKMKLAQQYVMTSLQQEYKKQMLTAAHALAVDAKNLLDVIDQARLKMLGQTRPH
Assay [4] deals with Fibrinogen (Alexa647-labelled). The assay is described as follows: Alexa647-fibrinogen binding to printed small molecules – biochemical, small-molecule microarray, 635/667 nm fluorescence, artefact control for SMM control-protein annotation, profiling panel (AID 1131).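 Further: z-score merges 667 nm fluorescence with per-spot signal-to-noise over triplicate slides.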 The following applies: fibrinogen-A647 binding fluorescence, higher = more signal.
Assay [5] has as its target Follistatin (Homo sapiens) (UniProt P19883). Kind of assay: FST protein binding to printed compounds – biochemical, small-molecule microarray, 635/667 nm fluorescence, primary screen (AID 1132). The following applies: 635 nm fluorescence, higher = more signal.
For assay [6], the target named is Fibroblast growth factor 2 (Homo sapiens) (UniProt P09038). The assay is described as follows: basic fibroblast growth factor binding to printed compounds – biochemical, small-molecule microarray, 635/667 nm fluorescence, primary screen (AID 1133). The settings on record: FGF2, fluorescence 635/667, higher = more signal.
Fibroblast growth factor 2 (Homo sapiens), sequence (P09038 whole entry, looked up): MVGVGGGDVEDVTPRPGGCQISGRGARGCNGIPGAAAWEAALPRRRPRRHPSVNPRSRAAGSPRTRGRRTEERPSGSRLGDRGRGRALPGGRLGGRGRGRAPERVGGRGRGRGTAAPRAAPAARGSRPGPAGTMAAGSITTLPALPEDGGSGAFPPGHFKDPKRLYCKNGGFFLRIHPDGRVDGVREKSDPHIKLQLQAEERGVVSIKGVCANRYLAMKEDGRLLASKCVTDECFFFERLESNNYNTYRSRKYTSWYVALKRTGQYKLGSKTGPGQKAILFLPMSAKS
Assay [7] is described as follows: JC-1 mitochondrial potential readout, lung cancer cells – cell-based, A549, JC-1 fluorescence, basal, 24 h, 100 nL, profiling panel (AID 1138).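 Further: A549 lung adenocarcinoma cells under basal conditions with no added stimulus; test concentration not given here.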 The following applies: higher = more signal.
In assay [8] the test system is Lefty1. Kind of assay: Lefty1 protein binding to printed compounds – biochemical, small-molecule microarray, 635/667 nm fluorescence, primary screen (AID 1139). The settings on record: fluorescence 635/667, higher = more signal.
The test system of assay [9] is wheat germ agglutinin (Triticum aestivum), Alexa647-labelled. The assay is described as follows: Alexa647-WGA lectin binding to printed small molecules – biochemical, small-molecule microarray, 635/667 nm fluorescence, artefact control for SMM control-protein annotation, profiling panel (AID 1140).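 Further: score merges 667 nm feature emission with signal to noise over triplicate slides.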 The settings on record: WGA-A647 binding, 635 nm fluorescence, higher = more signal.

The target in assay [10] is Luciferin 4-monooxygenase (Photinus pyralis) (UniProt P08659). The assay is described as follows: inhibition of purified Photinus pyralis luciferase – biochemical, luminescence, purified enzyme, 2006 set, primary screen (AID 1141).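 Further: cell-free assay with purified firefly luciferase at 100 ng per well in PBS; test concentration not given here.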 The following applies: purified firefly luciferase, SteadyGlo luminescence, 30 min; higher = more signal, called active from +8 up or from −8 down.
Luciferin 4-monooxygenase (Photinus pyralis), sequence (P08659 whole entry, looked up): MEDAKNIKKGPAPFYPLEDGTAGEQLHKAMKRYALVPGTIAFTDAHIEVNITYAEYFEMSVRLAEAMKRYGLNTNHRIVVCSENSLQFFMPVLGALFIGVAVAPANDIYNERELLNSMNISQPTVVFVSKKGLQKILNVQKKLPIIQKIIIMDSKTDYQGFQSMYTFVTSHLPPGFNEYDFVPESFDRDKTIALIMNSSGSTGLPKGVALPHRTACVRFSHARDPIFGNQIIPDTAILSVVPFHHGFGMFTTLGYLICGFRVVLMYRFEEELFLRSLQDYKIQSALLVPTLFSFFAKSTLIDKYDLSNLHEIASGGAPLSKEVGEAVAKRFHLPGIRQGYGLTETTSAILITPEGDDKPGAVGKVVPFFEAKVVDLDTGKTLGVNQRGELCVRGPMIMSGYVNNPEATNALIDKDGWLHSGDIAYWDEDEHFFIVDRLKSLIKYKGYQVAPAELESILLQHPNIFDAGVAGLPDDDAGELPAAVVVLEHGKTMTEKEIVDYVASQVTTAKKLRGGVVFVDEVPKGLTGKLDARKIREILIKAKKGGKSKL

The subject of assay [11] is Wnt5a (protein binding on small-molecule microarray). Kind of assay: small molecules binding Wnt5a protein – biophysical, small-molecule microarray, 635/667 nm fluorescence, primary screen (AID 1142).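 Further: fluorescence read at 667 nm with signal to noise per printed feature.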 The settings on record: 635 nm fluorescence, higher = more signal.
Assay [12] is described as follows: ATP-based viability of Huh7 replicon cells – cell-based, CellTiter-Glo luminescence, basal, 48 h, cytotoxicity control for HCV replication inhibitor project, primary screen (AID 1143).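 Further: Huh7 hepatoma cells carrying a hepatitis C replication reporter with no stimulus; test concentration not given here.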 The settings on record: higher = more signal, called active from +8 up or from −8 down. A general note: A replicon is a self-replicating genome or part of one, used to study replication in cells.

Assay [13] in a line: Pseudomonas biofilm growth suppression – PAO1 strain, BacTiter-Glo luminescence, LB-PBS, primary screen (AID 1144). The following applies: P. aeruginosa PAO1 biofilm, 12 h, higher = more signal.
Assay [14] is described as follows: basal CRE-LacZ reporter activity in PC12 – cell-based, unstimulated, primary screen (AID 1145). The settings on record: no forskolin, luminescence, 4.5 h, higher = more signal, called active from +8 up or from −8 down.
The nature of assay [15]: forskolin-driven CRE-LacZ activity in PC12 – cell-based, CRE-LacZ reporter, forskolin-stimulated, primary screen (AID 1146).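 Further: PC12 cells with 6xCRE LacZ reporter stimulated by forskolin 10 µM; beta-galactosidase reporter signal reflecting CREB driven transcription.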 The settings on record: luminescence, 4.5 h, higher = more signal, called active from +8 up or from −8 down.
For assay [16], the target named is Streptavidin (Streptomyces avidinii) (UniProt P22629). Kind of assay: compounds binding control protein streptavidin – biophysical, small-molecule microarray, 635/667 nm fluorescence, artefact control for SMM compound annotation, primary screen (AID 1147).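 Further: signal reflects streptavidin binding to arrayed compounds as a control protein.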 The settings on record: higher = more signal.
Streptavidin (Streptomyces avidinii), sequence (P22629 whole entry, looked up): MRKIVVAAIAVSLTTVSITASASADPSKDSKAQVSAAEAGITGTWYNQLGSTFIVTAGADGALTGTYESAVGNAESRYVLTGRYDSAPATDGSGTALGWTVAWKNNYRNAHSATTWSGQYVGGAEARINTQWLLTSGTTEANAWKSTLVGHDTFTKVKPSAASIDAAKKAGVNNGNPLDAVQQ
Assay [17] can be described thus: probe aInhba binding on compound microarray – biochemical, small-molecule microarray, 635/667 nm fluorescence, primary screen (AID 1148).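 Further: score merges 667nm spot fluorescence with signal-to-noise for antibody binding to printed compounds.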 The settings on record: higher = more signal.
Assay [18] deals with Torsin-1A (Homo sapiens) (UniProt O14656). Kind of assay: TOR1A wild-type binding on microarray – cell lysate, small-molecule microarray, lysate, 635/667 nm, primary screen (AID 1149). The following applies: COS7 hTOR1A-WT lysate, 635 nm fluorescence, higher = more signal.
Torsin-1A (Homo sapiens), sequence (O14656 whole entry, looked up): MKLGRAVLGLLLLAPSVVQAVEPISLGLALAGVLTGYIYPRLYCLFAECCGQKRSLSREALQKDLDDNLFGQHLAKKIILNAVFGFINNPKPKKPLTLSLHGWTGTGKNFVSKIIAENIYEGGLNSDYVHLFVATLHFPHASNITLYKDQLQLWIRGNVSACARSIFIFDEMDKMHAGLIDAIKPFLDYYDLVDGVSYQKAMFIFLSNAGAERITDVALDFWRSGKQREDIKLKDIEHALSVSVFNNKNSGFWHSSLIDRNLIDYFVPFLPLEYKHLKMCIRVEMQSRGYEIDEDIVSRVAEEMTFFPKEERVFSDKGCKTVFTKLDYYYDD
Assay [19] has the same target. Kind of assay: torsin A mutant lysate binding on microarrays – cell lysate, small-molecule microarray, COS7 lysate, 635/667 nm fluorescence, primary screen (AID 1150).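 Further: score pools 667 nm emission and signal to noise measuring lysate protein binding.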 The settings on record: COS7 hTOR1A mutant lysate, 635 nm fluorescence, higher = more signal.
The subject of assay [20] is Sonic hedgehog protein (Shh). The assay is described as follows: Sonic hedgehog microarray binding compounds – biochemical, small-molecule microarray, 635/667 nm fluorescence, primary screen (AID 1151).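 Further: Shh protein binding to compounds spotted on small-molecule microarray slides; score combines spot fluorescence intensity with signal-to-noise across triplicate slides.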 The following applies: 635 nm fluorescence, higher = more signal.

Follistatin (Homo sapiens), sequence (P19883 whole entry, looked up): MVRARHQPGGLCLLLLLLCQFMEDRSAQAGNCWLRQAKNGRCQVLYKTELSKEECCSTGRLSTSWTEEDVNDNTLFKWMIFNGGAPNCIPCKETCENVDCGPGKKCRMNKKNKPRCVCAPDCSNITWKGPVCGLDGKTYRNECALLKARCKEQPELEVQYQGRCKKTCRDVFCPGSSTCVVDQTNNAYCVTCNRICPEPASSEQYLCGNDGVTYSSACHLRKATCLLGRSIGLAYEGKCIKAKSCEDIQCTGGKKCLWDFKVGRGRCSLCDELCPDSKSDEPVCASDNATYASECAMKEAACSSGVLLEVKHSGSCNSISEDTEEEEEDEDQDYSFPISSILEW

With `C=CCOC(=O)[C@H]1[C@@H]2C(=O)O[C@@H](c3ccccc3)[C@@H](c3ccccc3)N2[C@@H](c2ccc(OCCOC(=O)[C@@H]3C[C@@H]4C(=O)N[C@@H](CC(C)C)C(=O)N4[C@@H]3c3ccc(O)cc3)cc2)[C@]12C(=O)Nc1ccc(I)cc12`, the composite z-score in assay [1] was determined as 0.785; in assay [2], 0.935; in [3], 0.443; in [4], 0.761; in [5], 1.08; in assay [6] it was 1.89. Moreover, the composite z-score in assay [8] is 0.677; in assay [9], 0.902; in [11], 0.15; in assay [16], 0.149; in assay [17], -0.0791; in [18] it was 0.637. Moreover, the results for the composite z-score in [19] and in assay [20] were 1.22 and 1.91, respectively. Further, the z-score was -0.946 in assay [7]; -2.13 (inactive) in assay [10]; -0.901 (inactive) in assay [12]; -1.3 (inactive) in [13]; 0.281 (inactive) in [14]; 0.318 (inactive) in assay [15].
`COc1ccc(CCNC(=O)[C@@H]2c3ccccc3C(=O)N(CC34CC5CC(CC(C5)C3)C4)[C@H]2c2ccc(CO)cc2)cc1`: the composite z-score in [1] is 1.3; in assay [2] it was 1.15; in assay [3], 0.548; in [4] it was 0.61; in assay [5], 1.07; in [6], 1.47. The composite z-score in assay [8] was 0.867; in assay [9], 0.965; in assay [11] it was 0.788; in assay [16], 0.4; in assay [17], -0.0006; in assay [18] it was 0.713. The values for the composite z-score in assay [19] and in assay [20] were 0.801 and 1.4, respectively. Further, the z-score in [7] was 0.125; in [10] it was 1.36 (inactive); in [12], -3.34 (inactive); in [13], -2.65 (inactive); in assay [14] it was 0.441 (inactive); in assay [15], -0.887 (inactive).
Consider `CC[C@H](C)C(=O)O[C@H]1CC[C@]2(C)C3=C(CCC2C1(C)C)[C@]1(C)CC[C@H]([C@H](C)CCCC(C)C)[C@@]1(C)CC3` (stereo not given in full), for which the composite z-score in [1] was 0.226; in assay [2], 0.666; in [3], 0.122; in assay [4], 0.367; in assay [5], 0.538; in assay [6], 0.35. For the same molecule, the composite z-score in [8] was 0.721; in assay [9], 0.0438; in assay [11], 0.0143; in [16], 0.984; in assay [17], -0.292; in assay [18] it was 0.214. Besides, the composite z-score in [19] came out at 0.339; in [20], 0.613. Also, the z-score in assay [7] is 1.15; in [10], -1.4 (inactive); in assay [12] it was 0.15 (inactive); in assay [13], -0.0646 (inactive); in assay [14] it was 0.947 (inactive); in [15], -1.24 (inactive).
As to `COCCOC(=O)N1C(=O)[C@@]2(c3cc(C#CCNC(N)=O)ccc31)[C@H](C(=O)NC[C@H](O)c1ccccc1)[C@H]1C(=O)O[C@H](c3ccccc3)[C@H](c3ccccc3)N1[C@@H]2c1ccc(OCCO)cc1`, the composite z-score in assay [1] amounted to 0.991; in [2], 1.16; in assay [3], 0.707; in assay [4], 0.884; in assay [5] it was 1.18; in assay [6], 0.581. Moreover, the composite z-score in assay [8] was 0.753; in [9] it was 0.851; in [11], 0.0906; in [16] it was 0.516; in assay [17], -0.192; in assay [18] it was 0.131. For the same molecule, the results for the composite z-score in assay [19] and in assay [20] were 0.219 and 0.783, respectively. The z-score is -0.71 in [7]; -0.496 (inactive) in [10]; -0.8 (inactive) in [12]; -0.297 (inactive) in [13]; -0.606 (inactive) in [14]; -0.965 (inactive) in assay [15].
As for `C=C(COC)/C(=C/C[C@H](OC(=O)c1ccncc1)c1cccc(OCCO)c1)c1cnc2ccccc2c1`, the composite z-score in assay [1] amounted to 2.08; in assay [2] it was 1.22; in assay [3], 0.521; in assay [4] it was 0.893; in assay [5] it was 1.36; in assay [6], 0.694. Besides, the composite z-score in assay [8] came to 1.62; in [9], 1.4; in assay [11], 0.154; in [16], 1.7; in assay [17] it was 0.322; in assay [18], 0.839. In addition, the composite z-score in [19] turned out to be 0.897; in assay [20] it was 2.02. Further, the z-score is 0.365 in assay [7]; -0.631 (inactive) in assay [10]; 0.0839 (inactive) in assay [12]; 0.0918 (inactive) in [13]; 0.769 (inactive) in assay [14]; 0.506 (inactive) in assay [15].
